The source of these data is PubChem BioAssay AID2284379 (EPA ToxCast).

This experiment is described as follows: ATG_M_32_EcoTox2: Attagene TRANS-FACTORIAL EcoTox-2 HepG2 Assay for M32 Transcription Factor (Internal Marker). As for the experimental part:
ATG_EcoTox2 is a cell-based, multiplexed assay created by modifying the existing Attagene TRANS-FACTORIAL system to include a panel of nuclear receptors from some or all the following species: human (Homo sapiens), african clawed frog (Xenopus laevis), rainbow trout (Oncorhynchus mykiss), japanese medaka (Oryzias latipes), and zebrafish (Danio rerio). The ECOTOX2-FACTORIAL format uses HepG2, a human liver cell line, with measurements taken at 24 hours after chemical dosing in a 24-well plate. ATG_M_32_EcoTox2 is one of 29 assay components calculated in the ATG_EcoTox2 assay. It is designed to make measurements of mRNA induction, a form of inducible reporter, as detected with fluorescence intensity signals by Reverse transcription polymerase chain reaction (RT-PCR) and Capillary electrophoresis technology.The assay endpoint ATG_M_32_EcoTox2 was analyzed in the positive analysis fitting direction relative to DMSO as the negative control and baseline of activity. Using a type of inducible reporter, measures of mRNA for gain-of-signal activity can be used to understand the background control at the transcription factor-level as they relate to the gene. Furthermore, this assay endpoint can be referred to as a secondary readout, because this assay has produced multiple assay endpoints where this one serves a background control function. To generalize the intended target to other relatable targets, this assay endpoint is annotated to the background measurement intended target family, where the subfamily is internal marker.
Human liver HepG2 cells are transiently transfected with multiple reporter transcription units (MRTUs) in 6-well plates using FuGene 6 reagent (Roche; 3 ml FuGene/1 mg DNA). The MRTU constructs are regulated by a cis-regulating element (promoter). Each RTU expresses a GAL4-UAS that regulates the transcription of a nearby target reporter gene sequence. A major difference between the CIS and TRANS system is that in CIS activities of endogenous TFs are measured, whereas the TRANS assay evaluates changes in activities of exogenous, chimeric NR-Gal4 proteins. […] At the end of 24 hour incubation, total RNA was isolated using TriZol reagent (Invitrogen). The isolated RNA is then reverse-transcribed using oligo(dT) primer and Mo-MLV reverse transcriptase (Invitrogen) with DNAse I (Ambion) treatment for 30 min. The one-tenth of the produced cDNA was amplified by PCR using Taq DNA polymerase (Invitrogen) and two reporter sequence-specific primers. The PCR products were fluorescently labeled by primer extension with 6-arboxyfluorescein (6-FAM) 5'-labeled reporter sequence-specific primer (2 min at 95 C, 20 s at 68 C and 10 min at 72 C) and these products were digested with 5U of HpaI (New England Biolabs) for 2h at 37 C. The fragments were purified using Qiaquick PCR columns (Qiagen), analyzed on an ABI 3130xL genetic analyzer (Applied Biosystems) with peak positions identified by using a set of X-rhodamine (ROX)-labeled MapMarker1000 molecular weight standards (BioVentures). The raw capillary electrophoresis data was processed using Attagraph software (Attagene).

Inconclusive results are not listed. Calls of active or inactive are those of the source. The calls were made as follows: active = hit-call score of the fitted dose curve at least 0.9, where 1 is the maximum; inconclusive = response in the unintended direction; inactive = score below 0.9.

For the compound `CC(C)OC(=O)C(C)(C)Oc1ccc(C(=O)c2ccc(Cl)cc2)cc1`, the result was inactive.
For `CC(c1cc2ccccc2s1)N(O)C(N)=O` (stereo unspecified) the value was “inactive”; for `CN(CCOc1ccc(CC2SC(=O)NC2=O)cc1)c1ccccn1` (stereo unspecified), “inactive”.
For `C[C@@H]1C[C@H]2[C@@H]3CCC4=CC(=O)C=C[C@]4(C)[C@@]3(F)[C@@H](O)C[C@]2(C)[C@@]1(O)C(=O)COP(=O)(O)O` the value was “inactive”; for `Cc1nc(-c2ccc(C(F)(F)F)cc2)sc1C(=O)NCc1ccc(OC(C)(C)C(=O)O)cc1`, “inactive”; for `Cc1c(C)c2c(c(C)c1O)CCC(C)(COc1ccc(CC3SC(=O)NC3=O)cc1)O2` (stereo unspecified), “inactive”.
